Sampled rows, rich in hits. Any-hit rate of the full collection: about 2.9%.
ADAM17 inh: inhibits human ADAM17. recombinant ADAM17, EDANS/DABCYL FRET peptide cleavage. 370,000 tested, 0.83% active. P78536. inhibition, % at 6.95 µM. AID 720648;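 active means inhibition above the mean of compounds lying between control limits plus 3 SD, set per campaign, cut at about 8.5% in these data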;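 further: 0% = DMSO-only wells as the low control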
PLC-beta3 inh: PLC-beta3 (human) inhibition, primary screen; inhibition, % at 12.2 µM; AID 720704; 370,000 tested, 0.18% active; Purified PLC-beta3, fluorogenic substrate, fluorescence; Q01970;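 further: 0% = median of compound wells on plate and 100% = full blocker control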
ADAM10 inh: inhibits human ADAM10; AID 720582; recombinant ADAM10, EDANS/DABCYL FRET peptide cleavage, 3 h; O14672; inhibition, % at 7 µM; 370,000 tested, 0.62% active;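 active means inhibition above a per-campaign cutoff equal to the mean of compounds falling between control-based bounds plus 3 SD, cut at about 20% in these data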;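 further: 0% = DMSO wells while the 100% control is not disclosed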
PLC-gamma1 inh: inhibitors of human phospholipase C gamma1 | inhibition, % at 12.2 µM | purified PLC-gamma1, fluorogenic substrate, fluorescence | 370,000 tested, 0.84% active | P19174; in the data active means inhibition above about 9.5%
proKLK7 act: proKLK7 (human) activation, primary screen; 370,000 tested, 0.9% active; activation, % at 7 µM; purified proKLK7, EDANS-DABCYL substrate fluorescence; 100% is mature enzyme control, 0% vehicle; P49862;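 active means activation above the mean of all tested compounds plus 3 SD, computed per campaign excluding outliers beyond control limits, cut at about 13% in these data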
PLCg1 ctr: PLC-gamma1 inhibition, counter-screen for PLC-beta3 hits | AID 743258 | 3,300 tested, 3.1% active | inhibition, % at 12.3 µM | purified PLC-gamma1, fluorogenic substrate, fluorescence | shares compounds with PLC-gamma1 inh; in the data active means inhibition above about 9.5%
PLCbeta3 conf: human PLC-beta3 inhibition, confirmation; shares compounds with PLC-gamma1 inh; purified PLC-beta3, fluorogenic substrate fluorescence; inhibition, % at 12.3 µM; 3,300 tested, 1% active; AID 743261
Starred values were filed as active, the others as inactive; . = no result given. Unless noted, no stated cut-off is given here; in the data, active means inhibition above about 11%; inactive means the rest.

SMILES	ADAM17 inh	PLC-beta3 inh	ADAM10 inh	PLC-gamma1 inh	proKLK7 act	PLCg1 ctr	PLCbeta3 conf
CC1CCC/C=C/C2CC(O)CC2C(O)/C=C/C(=O)O1 (stereo not given)	3	7	0	15*	-1	-8	-2
C[C@H]1CCC[C@@H](O)CCC/C=C/c2cc(O)cc(O)c2C(=O)O1	-3	-11	-4	-6	0	.	.
C=C1C(=O)C(C)=C2C(=O)N3Cc4[nH]c5ccccc5c4CC3(C(=O)OC)C12 (stereo not given)	-2	-6	0	-2	1	.	.
CCN(CC)CCCN=Cc1c(O)n(CCc2ccc(OC)c(OC)c2)c(=O)[nH]c1=O	-5	0	8	18*	0	-2	0
CN(C)CC(C(=O)Cc1ccccc1)c1ccccc1 (stereo not given)	5	4	3	9	0	.	.
COC(=O)C1=C(c2cccc(OCc3ccccc3)c2)C[C@@H]2CC[C@H]1N2C(=O)NCCOc1ccccc1	4	3	9	10*	0	0	5

Screening data: PubChem BioAssay, The Scripps Research Institute Molecular Screening Center
